# Source: PubChem BioAssay AID651910 (Vanderbilt Specialized Chemistry Center, 2012)
# Calls of active or inactive are those of the source. No rule for the calls is given here.
# Target: Polyamine deacetylase HDAC10 (Homo sapiens) (UniProt Q969S8)
# Experiment: HDAC10 deacetylase inhibition, profiling panel, selectivity assay for E-cadherin restoration project, biochemical, human (AID 651910)
# Sequence of Polyamine deacetylase HDAC10 (Homo sapiens) (Q969S8 whole entry, looked up): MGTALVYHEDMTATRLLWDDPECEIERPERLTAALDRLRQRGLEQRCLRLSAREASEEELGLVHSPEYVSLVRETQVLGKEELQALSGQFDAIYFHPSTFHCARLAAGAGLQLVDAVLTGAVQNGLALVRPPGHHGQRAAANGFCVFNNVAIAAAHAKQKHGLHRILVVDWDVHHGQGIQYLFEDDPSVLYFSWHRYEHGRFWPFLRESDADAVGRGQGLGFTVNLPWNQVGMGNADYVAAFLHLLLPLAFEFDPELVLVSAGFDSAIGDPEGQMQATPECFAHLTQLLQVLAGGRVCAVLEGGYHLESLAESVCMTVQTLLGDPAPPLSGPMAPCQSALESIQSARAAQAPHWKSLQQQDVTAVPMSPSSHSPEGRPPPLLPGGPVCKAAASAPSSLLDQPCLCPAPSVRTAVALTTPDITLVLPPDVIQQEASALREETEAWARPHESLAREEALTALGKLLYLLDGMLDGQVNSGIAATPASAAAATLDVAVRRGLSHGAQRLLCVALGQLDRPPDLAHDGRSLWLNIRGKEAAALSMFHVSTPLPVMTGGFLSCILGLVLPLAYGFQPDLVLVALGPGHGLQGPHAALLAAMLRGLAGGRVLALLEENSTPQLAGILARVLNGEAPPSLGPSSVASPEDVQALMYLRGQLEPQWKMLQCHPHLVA
compound,measurement,value
O=C(NCCCNC(=O)c1ccc[nH]c1=O)c1cc(-c2ccccc2)on1,outcome,inactive
